Several values for one entry are separate records, joined by “and”; a condition that tells them apart may be missing. Equal entries are not always repeated. The panel holds about 83,000 compounds, 20% with a hit somewhere; the sample as a whole holds those more often.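 How to read the values: 0–100, growth inhibition (40 = 60% inhibited); 0, no net growth; -100 to 0, cell death (-40 = 40% of starting cells died; -100 = all dead).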 Values without a mark were called inactive. Activity calls are given as the source filed them. The calls were made as follows: active = growth percent below 10; inactive = the rest.

This experiment relates to MDA-MB-468 breast. Briefly: NCI-60 one-dose screen, 48 h (100 = growth as untreated, 0 = no growth, -100 = all killed). Conditions: 10 µM unless noted.
Regarding `CC[C@]1(O)C[C@@H]2CN(CCc3c([nH]c4ccccc34)[C@@](C(=O)OC)(c3cc4c(cc3OC)N(C)[C@H]3[C@@](O)(C(=O)OC)[C@H](OC(=O)CCCBr)[C@]5(CC)C=CCN6CC[C@]43[C@@H]65)C2)C1`, the growth is 31.8%. For `CCOP(=O)(OCC)c1nc(-c2ccccc2)oc1NCc1cccnc1` the value was 114%; for `CC(=O)N1N=C(c2cccc(-n3cccc3)c2)CC1c1cccc(F)c1` (stereo not given), 90.4%. For `O=S(=O)(NCCCNc1nccc(-c2c(-c3cccc(F)c3)nc3sccn23)n1)c1cccc(F)c1` the value was 33%. With `COc1ccc(-c2nn(-c3ccc(Cl)cc3)cc2-c2nc3ccccc3[nH]2)cc1` the figure was 106%; with `O=C1COCCN1c1ccc(NCc2cn(C(=O)c3ccc(Cl)cc3)c3ccccc23)cc1`, -66.6% (active); with `c1ccc(-c2n(Cc3ccc4ccccc4n3)c3ccccc3[n+]2Cc2ccc3ccccc3n2)cc1`, -34.3% (active). With `Oc1ccc(CCC2CCCC(CCc3ccc(OCCF)cc3)N2)cc1` (stereo not given), the growth was 110%.

As for `Cc1ccc(C(=O)c2ccc(CC(=O)N/N=C/c3cccc(O)c3O)n2C)cc1`, the growth was 54.9%.

Regarding `COc1cccc(CNC(=O)c2cccc(C3CC(=O)c4c(cc(OC)c(OC)c4OC)O3)c2)c1` (stereo not given), the growth is 20.5%. With `CN[C@@]12CC3(C=CC(=O)C=C3)O[C@]1(Cc1ccc(OC)cc1)N(C)C(=O)N2` the figure was 23.7%.

Regarding `Cn1c(=O)c2c(ncn2CC[N+](C)(C)C)n(C)c1=O`, the growth is 101%. For `CC(=O)Oc1cc(C(=O)O)cc(OC(C)=O)c1OC(C)=O` the value was 98.6% and 108%; for `COC(=O)c1c2c(c(C)[n+]([O-])c1C)C(=O)C(NCCN1CCOCC1)=CC2=O`, 28.8%. With `Cc1nn(-c2ccc(Cl)cc2)c2ncnc(N/N=C/c3cccc([N+](=O)[O-])c3)c12` the figure was 117%; with `CN(C)CCCNC(=O)c1cncnc1Nc1ccc2c(ccn2Cc2cccc(F)c2)c1`, 52.6%.

On to `CCCOCc1cn[nH]n1`, for which the growth is 105%. For `Clc1nc2ccc(Br)cc2cc1-c1nc2ccccc2[nH]1` the value was 76.3%. With `O=C1c2cccc3c(-c4ccc5c(c4)ncn5C4CCCCC4)ccc(c23)C(=O)N1c1nc2ccccc2s1` the figure was 92%. As to `CCCCCCCCCCCCCCCC(=O)O[C@@H]1[C@@H](O)[C@@H](O)C([C@H](NC(=O)[C@@H]2C[C@@H](CCC)CN2C)[C@H](C)Cl)O[C@@H]1SC` (stereo not given in full), the growth was 97.9%.

Consider `COc1nccc2c(Sc3ccccc3)nc(N)nc12`, for which the growth was 112%. As to `Oc1c(Cl)cc(Cl)c(Cl)c1CNCCNCc1c(O)c(Cl)cc(Cl)c1Cl`, the growth is 2.91% (active). Turning to `CC(=O)n1c2ccccc2c2ccccc21`, the growth is 105%.

For the compound `COc1cc(C2c3cc4c(cc3C(OC(=O)C[n+]3ccccc3)C3COC(=O)C23)OCO4)cc(OC)c1OC` (stereo not given), the growth is 5.13% (active). With `COc1ccc(/C=N/c2cc(C(C)(C)C)nn2-c2ccccc2)cc1` the figure was 124%. For `C=C1C(=O)O[C@H]2[C@H]1CC/C(COC(=O)NCC(=O)Nc1ccc(OC)c(C(N)=O)c1O)=C\CC[C@@]1(C)O[C@@H]21` the value was 8.85% (active).

Regarding `N=C(N=C(N)N)N1CCOCC1`, the growth is 100% and 101%.

`CC1(C)NCCC[C@]2(C)[C@H]3C=CC4=C5C[C@](C)(CO)CC[C@]5(C)CC[C@@]4(C)[C@]3(C)CC[C@@H]12`: the growth is -79.5% [100 µM] (active). For `COc1ccc([C@@H]2[C@@H](O)C(=O)N2c2cc(OC)c(OC)c(OC)c2)cc1F` the value was -3.08% (active); for `CC(C)=CCC[C@](C)(O)[C@H]1CC[C@]2(C)[C@@H]1CC[C@@H]1[C@@]3(C)CC[C@H](OC(=O)CCC(=O)O)C(C)(C)[C@@H]3CC[C@]12C`, 30.5% [100 µM]; for `C=C1C(=O)O[C@H]2[C@H]1CC/C(CNC(=O)/C=C/c1cc(OC)c(OC)c(OC)c1)=C\CC[C@@]1(C)O[C@@H]21`, -57.6% (active). For `O=P(OCCCl)(OCCCl)C(O)c1ccccc1Cl` (stereo not given) the value was 109%; for `CC(=O)N1N=C(CCC(=O)c2nc3ccc([N+](=O)[O-])cc3[nH]2)OC1c1ccc(O)cc1` (stereo not given), 108%. With `CN(C)c1ccc(/C=C2\Cc3c(F)ccc(Br)c3C2=O)cc1` the figure was -29.4% (active); with `O=[N+]([O-])CC(O)c1ccccc1` (stereo not given), 98.7%.

The record behind these values is PubChem BioAssay (NCI).
